An excerpt weighted towards active compounds, which were near 4% of everything screened.
Mtb FBA inh = Mtb FBA enzyme inhibitors, primary screen, biochemical, fluorescence, strain H37Rv; purified M. tuberculosis FBA, fluorescence read-out; actives 2.3% (n = 360,000); inhibition, % at 1 µM; in the data active means inhibition above about 27%;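 further: 0% = vehicle and 100% = reference inhibitor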
Mtb bLac sens = beta-lactam sensitization of Mtb H37Rv, H37Rv; inhibition, % at 25 µM; M. tuberculosis H37Rv growth with meropenem, percent inhibition; actives 0.27% (n = 330,000); AID 434955, 2010; call rule not given here;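 further: growth measured after seven days incubation then overnight dye step; 0% = bacteria only wells and 100% = bacteria with antibiotic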
UGM FP inh = M. tuberculosis UGM enzyme inhibitors, primary screen, biochemical, fluorescence polarization, single point; inhibition, % at 10 µM; UDP-galactopyranose mutase (Mycobacterium tuberculosis (strain ATCC 25618 / H37Rv)), …; AID 504406, 2011; actives 0.06% (n = 320,000); purified UGM, fluorescence polarization probe displacement; in the data active means inhibition above about 10%, passing the limit was not always enough; inconclusive means no clear call, values can overlap the other calls
Target sequence (P9WIQ1 whole entry, looked up): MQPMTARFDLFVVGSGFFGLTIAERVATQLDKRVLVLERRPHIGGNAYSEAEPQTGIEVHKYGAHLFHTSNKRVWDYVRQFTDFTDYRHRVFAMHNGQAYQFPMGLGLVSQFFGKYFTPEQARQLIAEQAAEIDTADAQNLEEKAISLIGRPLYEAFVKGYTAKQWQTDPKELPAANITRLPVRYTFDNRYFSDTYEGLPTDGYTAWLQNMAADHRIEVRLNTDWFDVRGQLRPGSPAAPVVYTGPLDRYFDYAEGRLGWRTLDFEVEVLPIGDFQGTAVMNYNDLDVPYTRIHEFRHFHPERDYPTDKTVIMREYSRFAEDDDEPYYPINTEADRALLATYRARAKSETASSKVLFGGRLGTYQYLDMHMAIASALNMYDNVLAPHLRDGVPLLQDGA
Rv3671c inh = Rv3671c serine protease inhibitors, primary screen, biochemical, fluorescence polarization, M. tuberculosis H37Rv; inhibition, % at 5.96 µM; actives 0.048% (n = 320,000); AID 2606, 2010; in the data active means inhibition above about 38%;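 further: extracellular domain of Rv3671c used as enzyme; 0% = enzyme with DMSO and 100% = no enzyme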
GDH-TPI counter = GDH-TPI coupling enzyme inhibitors, primary screen, artefact control for M. tuberculosis FBA inhibitor project, biochemical, absorbance, full deck. GDH-TPI coupled enzyme counterscreen, NADH absorbance. inhibition, % at 4.8 µM. actives 1.2% (n = 360,000). AID 588335, 2011; in the data active means inhibition above about 30%;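 further: 0% = DMSO wells and 100% = wells lacking the enzyme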
RecA splice inh = Mtb RecA intein splicing inhibitors, primary screen, biochemical, fluorescence, HTS. Protein RecA (Mycobacterium tuberculosis (strain ATCC 25618 / H37Rv)), P9WHJ3. cell-free RecA intein splicing. inhibition, % (concentration not given with the values). actives 0.75% (n = 290,000). AID 2221, 2009; in the data active means inhibition above about 30%; inconclusive means no clear call, values can overlap the other calls;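 further: 0% = vehicle wells and 100% = reference inhibitor control wells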
* marks the source's active call; other numbers are inactive results; i = inactive; ? = inconclusive; nt = no result given; + = active, no number.

SMILES	Mtb FBA inh	Mtb bLac sens	UGM FP inh	Rv3671c inh	GDH-TPI counter	RecA splice inh
CCc1nnc(NS(=O)(=O)c2ccc(NC(=O)c3ccc([N+](=O)[O-])s3)cc2)s1	-1.9	nt	nt	nt	24.7	nt
CCOC(=O)c1cnc2cc(C)ccn2c1=O	124.4*	1.3	-2.2	-9.2	31.4*	-2.0
Cc1ccccc1N1CCN(S(=O)(=O)c2nnc(NC(=O)CC(C)C)s2)CC1	0.2	-3.0	0.2	-1.3	2.4	0.3
Cc1ccccc1NC(=O)Cc1nc(COC(=O)Cc2cccc(C(F)(F)F)c2)cs1	-5.8	nt	nt	nt	5.6	nt
COc1ccc(Cl)cc1NC(=O)CSc1nnc(Cc2ccc(C)cc2)c(=O)[nH]1	1.4	-0.3	-0.4	-2.0	9.4	2.7
CC[n+]1c(/C=C(\C)Nc2ccccc2)sc2ccccc21	1.4	-6.2	1.5	-7.8	31.0*	nt
CCOC(=O)c1c(C)nn(-c2ccc(NC(=O)/C=C/C(=O)O)cc2)c1C	0.3	-3.1	0.0	1.1	-1.5	6.6
COc1cc(/C=N/N2C(=O)C3C4c5ccccc5C(c5ccccc54)C3C2=O)ccc1O (stereo unspecified)	0.6	1.1	2.5	-37.2	34.1*	0.9
CCCn1c(C)nc2c(c1=O)c1nc3ccccc3nc1n2CCC1=CCCCC1	91.3*	-2.4	0.7	4.3	16.8	-10.4
Nc1cc(Cl)nc(N/N=C/c2ccc([N+](=O)[O-])cc2)n1	-4.5	-3.5	3.7	9.6	33.3*	-2.9
CCCCn1c(NC(=O)CC)c(C#N)c2nc3ccccc3nc21	6.1	8.2	-0.6	-0.2	4.0	1.4
O=C(COc1ccc([N+](=O)[O-])cc1)NCc1cccnc1	-1.5	-11.5	0.3	10.9	5.3	5.9
C/C(=N\Nc1nc2ccccc2[nH]1)c1ccc2c(c1)OCCO2	3.4	0.9	1.2	6.0	13.1	2.8
Cc1cccc(C)c1-n1cccc1/C=C1/C(=N)N2C(=NC1=O)SN=C2S(C)(=O)=O	-4.4	4.6	2.0	-24.6	32.3*	15.3
COc1ccc(C2CC(c3ccccc3Cl)=NN2c2ccc(S(N)(=O)=O)cc2)cc1 (stereo unspecified)	173.8*	nt	nt	nt	2.7	nt
Cc1cc(=O)c2c(N(C)C)cccc2[nH]1	+	nt	nt	nt	15.0	nt
Cc1cc2cc(C(c3nnnn3CC3CCCO3)N3CCCc4ccccc43)c(=O)[nH]c2cc1C (stereo unspecified)	4.5	nt	nt	nt	33.9*	-2.5
Clc1nc(NCCc2ccccc2)c2cn[nH]c2n1	4.2	nt	nt	nt	9.1	nt
COc1ccccc1CCc1nnc(CCC(=O)N(C)Cc2cccc3ncccc23)o1	158.8*	-0.8	-0.5	9.0	-2.5	2.2
O=c1nc(N/N=C/C=C/c2ccccc2)cn[nH]1	1.0	92.0	2.0	9.2	78.5*	nt
Clc1cccc(Cc2c(C3CCCCC3)nc3ccc(Cl)cn23)c1	-2.5	nt	nt	nt	nt	nt
COc1ccc(C2CC(=O)C3=C(C2)Nc2ccccc2N(C(C)=O)C3c2ccco2)cc1 (stereo unspecified)	2.7	-11.3	-1.0	1.0	47.0*	-0.2
Cc1ccc(NC(=O)CSc2nnc(C3CC3)n2CC2CCCO2)cc1C (stereo unspecified)	1.6	5.7	0.0	-6.7	9.7	1.6
COC(=O)c1c(-c2ccc(OC)cc2)oc2ccccc12	134.3*	24.6	0.9	-15.9	17.6	11.4
CC(C)CCCCCCCCCCCCC(=O)NCC(=O)NC1C(C)OC(Nc2ncnc3nc[nH]c23)C(O)C1O (stereo unspecified)	2.7	nt	nt	nt	3.5	nt
SMILES	Mtb FBA inh	Mtb bLac sens	UGM FP inh	Rv3671c inh	GDH-TPI counter	RecA splice inh
COc1cccc(CNC(=S)Nc2ccc3c(c2)c(=O)n(C)n3Cc2csc(C)n2)c1	18.0	nt	nt	nt	5.5	nt
CN(C)c1ccc(/C=N\NC(=O)c2csnn2)cc1	-3.6	63.0	-0.5	3.3	41.9*	0.3
COc1ccc(-c2c(C)c3ccc(OCC(C)=O)cc3oc2=O)cc1	nt	8.9	3.5	-15.3	nt	1.1
COCCCn1c(N)c(C(=O)OCCOC)c2nc3ccccc3nc21	+	-10.9	1.9	-17.2	14.2	-0.7
CN(C)CCCn1c(N)c(C#N)c2nc3ccccc3nc21	146.2*	5.5	0.4	-7.1	16.4	i
O=C(NCc1cc(Cl)cc(Cl)c1)c1csc([C@@H]2O[C@H](CO)[C@H](O)[C@H](O)[C@H]2O)n1	-2.2	nt	nt	nt	-4.9	nt
c1ccc2c(c1)[nH]c1c(N3CCOCC3)ncnc12	13.2	-3.0	0.5	3.4	20.0	-1.4
CC(C)(C)c1ccc2c(c1)N(CC(=O)N1CCCC1)C(=O)CO2	2.4	2.8	-3.5	-3.3	4.3	-0.5
O=C(N/N=C/C=C/c1ccco1)c1cnccn1	-3.5	-1.4	1.6	-11.7	16.2	7.5
CCN(CC)c1ccc(C(NC(C)=O)NC(C)=O)cc1	-2.4	23.4	-1.0	2.8	1.7	-1.1
N#CC(=Cc1ccc(O)cc1)C(N)=C(C#N)C#N	10.2	0.1	-0.9	7.5	36.8*	nt
COc1ccc(/C=C(/C#N)C(=O)Nc2ccc(O)cc2)cc1C(=O)O	-6.3	-3.7	-1.7	-0.6	23.0	45.4*
CCOC(=O)N1CCN(C(=O)C2COc3ccccc3O2)CC1 (stereo unspecified)	-2.6	-0.6	1.1	1.7	6.4	-3.8
O=C(CSc1nnnn1-c1ccccc1)c1ccc(O)cc1O	-7.7	0.4	-2.5	-13.8	42.0*	-0.2
CN(C)c1c(-c2ccccc2)cc(-c2ccccc2)[nH]c1=O	6.7	nt	nt	nt	2.6	-8.6
O=c1nc2s/c(=C\c3ccc(-c4ccccc4[N+](=O)[O-])o3)c(=O)n2nc1-c1ccccc1	-4.3	nt	nt	nt	1.9	64.5*
CC1CCC/C(=C\c2ccc(O)cc2)C1=O (stereo unspecified)	0.5	3.4	0.9	-2.2	32.4*	2.3
COc1cccc(NC(=O)c2oc3ccccc3c2NC(=O)c2ccc3c(c2)OCO3)c1	1.6	-21.8	1.7	-139.6	35.7*	1.8
O=S(=O)(c1cccs1)N1CN(Cc2ccc(F)cc2)c2nc3ccccc3nc21	6.1	-8.6	0.7	6.7	6.8	nt
NC(=O)[C@H](Cc1cc2ccccc2s1)NC(=O)[C@@H]1CC2(CC(c3cccc(NC(=O)[C@@H]4CCC(=O)N4)c3)=NO2)CN1C(=O)/C=C/Sc1ccccc1 (stereo partly specified)	0.0	88.0	1.2	-96.4	6.0	7.9
COc1ccc2oc3cc(NCCN(C)C)ccc3c(=O)c2c1	+	nt	nt	nt	nt	nt
COC(=O)c1ccc(S(=O)(=O)c2ccc(Cl)cc2)c(N)c1	114.7*	-0.6	-0.1	-9.4	2.9	-7.5
COc1ccc(C(=O)CSc2nnc(NC(=O)C3CC(=O)N(c4ccccc4)C3)s2)cc1 (stereo unspecified)	4.9	-0.4	-1.5	-29.6	7.4	-0.6
